S1P2 agonist – S1P2 (human) receptor agonism; O95136; S1P2-expressing cell line, agonist reporter read-out; activation, % at 4.5 µM; 97,000 compounds, 0.46% hits; in the data active = activation above about 16%;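 note: 0% = vehicle low control and 100% = maximal reference agonist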
Target sequence (O95136 whole entry, looked up): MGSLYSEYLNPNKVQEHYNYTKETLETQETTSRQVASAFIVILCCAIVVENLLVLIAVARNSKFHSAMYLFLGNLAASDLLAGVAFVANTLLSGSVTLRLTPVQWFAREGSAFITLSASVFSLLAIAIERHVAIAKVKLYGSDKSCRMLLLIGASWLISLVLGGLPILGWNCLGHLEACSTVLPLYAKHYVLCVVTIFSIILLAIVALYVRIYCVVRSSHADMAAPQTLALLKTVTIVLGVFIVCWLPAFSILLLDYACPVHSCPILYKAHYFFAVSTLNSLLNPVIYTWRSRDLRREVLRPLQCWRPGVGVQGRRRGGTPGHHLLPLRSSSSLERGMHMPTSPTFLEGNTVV
MRP1 act – activates MRP-1 | 140,000 compounds, 0.61% hits | H69AR cells + doxorubicin, viability rescue, CellTiter-Glo | viability increase, % at 10 µM;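 active = viability gain under doxorubicin at or above a set limit, the compound median plus 3 SD, cut at about 4.7% in these data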;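 note: MRP-1 overexpressing cells given doxorubicin 25 µM after compound pretreatment; 18-22 h compound pretreatment then 72 h with doxorubicin before readout; 0% = doxorubicin-only wells and 100% = vehicle-treated cells without doxorubicin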
S1P2 blocker – S1P2 (human) receptor antagonism; O95136; AID 736; cell-based S1P2 antagonist assay, inhibition at 5 uM; 97,000 compounds, 0.21% hits; inhibition, % at 5 µM; in the data active = inhibition above about 45%;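 note: CRE beta-lactamase reporter cells expressing human S1P2 stimulated with S1P; 0% = agonist at EC80 alone and 100% = agonist plus reference antagonist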
MRP resist rev – reverses drug resistance mediated by MRP. H69AR cells + 2 uM doxorubicin, CellTiter-Glo, 72 h. differential viability (reversal), % at 10 µM. 85,000 compounds, 0.04% hits;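 active = viability drop by adding the cancer drug above about 55%, with treated viability meeting a 40% cutoff, limit read from the data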;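 note: viability without doxorubicin minus viability with 2 µM doxorubicin for each compound; larger differential means the compound sensitizes cells more to doxorubicin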
GALR2 antag – GALR2 (human) receptor antagonism. O43603. GALR2-expressing cells, antagonist mode. inhibition, % at 4 µM. 140,000 compounds, 0.39% hits. AID 828; in the data active = inhibition above about 27%;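 note: cells stimulated with galanin 1-16 at roughly its EC80; 0% = agonist challenge control and 100% = basal control without agonist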
GALR2 agonist – GALR2 (human) receptor agonism. O43603. GALR2-expressing cells, agonist activation read-out. activation, % (concentration not given with the values). 140,000 compounds, 0.48% hits. AID 803; in the data active = activation above about 5%, passing the limit was not always enough;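 note: 0% = vehicle buffer wells and 100% = reference agonist at full effect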
Numbers without * were called inactive; / = no result given. An excerpt weighted towards active compounds, which were near 1.7% of everything screened.

SMILES	S1P2 agonist	MRP1 act	S1P2 blocker	MRP resist rev	GALR2 antag	GALR2 agonist
O=C(COc1ccc(Br)cc1)c1ccc2c(c1)CCCC2	-4.6	5.1*	-1.7	/	-5.7	-1.4
COc1ccc(OCc2nc3ccc(S(=O)(=O)Nc4ccccc4Cl)cc3[nH]2)cc1	/	6.0*	/	/	0.7	0.6
Cc1ccc(/C=C2\SC(=S)N(c3c(C)n(C)n(-c4ccccc4)c3=O)C2=O)cc1	-10.9	7.6*	12.4	/	-1.9	-1.4
CC1=NN(c2ccc(C)cc2C)C(=O)C1C(c1ccccc1O)C1C(=O)N(c2ccc(C)cc2C)N=C1C (configuration not stated)	/	5.6*	/	/	1.4	-0.7
O=C(NC(Cc1ccccc1)C(=O)O)/C(=C/c1ccco1)NC(=O)c1cccc(Br)c1 (configuration not stated)	/	-0.5	/	/	2.1	0.0
CC/C(=N\NC(=O)C(N)=O)c1ccccc1O	/	5.1*	/	/	8.3	-1.5
CCOc1ccc(NC(=O)c2oc3ccccc3c2NC(=O)C(C)C)cc1	/	/	/	-10.1	/	/
O=C(COc1ccc(Cl)cc1)NCc1nnc(SCC(=O)NCc2ccc3c(c2)OCO3)o1	-4.9	5.8*	5.1	8.1	6.2	-3.6
Cc1ccc2nc3c(cc2c1)c(NC(=O)c1ccccn1)nn3CC(C)C	18.6*	-0.4	-22.5	8.0	-11.1	2.7
COc1ccc(Cl)cc1C(=O)Nc1ccc2c(c1)OCO2	-4.3	14.8*	27.7	-6.2	14.8	-2.0
O=C(NNC1=C(C(=O)C(F)(F)F)CCC1)c1ccc(Cl)cc1	-4.8	6.4*	-15.5	-28.4	-3.1	0.1
COc1ccccc1-c1c(C#N)c(N)nc2c1CCc1ccccc1-2	/	-5.7	/	/	11.7	5.7*
Cc1ccc2cc(C#N)c(SCc3nnc(-c4ccccc4[N+](=O)[O-])o3)nc2c1	/	-5.7	/	/	0.6	-0.2
O=C(c1ccc(COc2ccc(Br)cc2)o1)N1N=C(C(F)F)CC1(O)C(F)F (configuration not stated)	/	5.5*	/	/	7.9	-0.1
CC1=CC2=NC(=O)/C(=C\c3cc(C)n(-c4ccccc4F)c3C)C(=N)N2O1	/	0.4	/	/	6.6	5.4*
Cc1csc(C(C#N)C(=O)c2cc3ccccc3o2)n1 (configuration not stated)	-8.6	6.1*	7.7	-15.2	-2.7	-0.5
COC(=O)c1ccc(NC(CC(C)C)C(=O)OC)c([N+](=O)[O-])c1 (configuration not stated)	/	-0.6	/	/	3.1	-2.7
Cn1c2ccc(Cl)cc2c2nc3ccccc3nc21	23.9*	-4.7	-53.4	-9.2	0.9	-0.5
COc1ccc(N(CC(=O)N/N=C/c2cc3ccc(OC)cc3nc2Cl)S(=O)(=O)c2ccccc2)cc1	/	-3.0	/	/	4.1	-1.1
CCn1c(C)nc2cc(C(=O)OC(C(F)(F)C(F)F)C(F)(F)C(F)F)ccc21	-8.6	1.4	70.1*	7.3	6.8	-0.3
COc1ccc(C(=O)c2ccc(N(C)C)cc2)c(OC)c1	-2.4	-2.4	4.5	/	-0.4	-1.5
CCOc1ccccc1NC(=O)c1ccc(Cl)c(NC(=O)CC(c2ccccc2)c2ccccc2)c1	-5.7	0.6	-10.0	/	7.2	-3.7
COc1cc(C2C(C#N)=C(C)NC3=C2C(=O)c2ccccc23)cc(OC)c1OC (configuration not stated)	7.2	-6.0	-2.1	/	30.6*	-2.3
Nc1nnnn1/N=C/C(Br)=C/c1ccccc1	-8.0	-4.4	46.7*	-0.2	30.4*	-1.2
COC(=O)C1=C(C)Nc2c(c(=O)n(C)c(=O)n2C)C1c1ccc(Cl)cc1 (configuration not stated)	/	-2.1	/	/	6.6	-0.7
SMILES	S1P2 agonist	MRP1 act	S1P2 blocker	MRP resist rev	GALR2 antag	GALR2 agonist
N=C(N)SCc1nc2ccccn2c1Br	/	7.9*	/	/	0.1	-1.7
Cn1c(N)c(C(=O)COC(=O)c2cc(C3CC3)nc3ccccc23)c(=O)n(Cc2ccccc2)c1=O	/	5.3*	/	/	-5.9	-0.8
Cc1ccc(NC(=O)CCc2ccc(S(=O)(=O)NC3CCCCC3)cc2)cc1	-6.2	-2.4	-4.8	/	14.0	-2.1
CCCn1c(=O)c(C(=O)NNS(=O)(=O)c2ccc(Cl)cc2)c(O)c2ccccc21	/	-3.0	/	/	8.9	1.8
O=C(O)CCC(=O)N1CCN(c2nc(-c3ccccc3Cl)c3cc(Br)ccc3n2)CC1	16.4*	-1.7	-14.9	-1.5	8.6	9.6
COc1ccc(CNc2nc3c(c(=O)n(Cc4ccc(Cl)cc4)c(=O)n3C)n2C)cc1	-3.4	5.5*	33.8	20.2	-2.0	-1.4
COc1ccc2cc(/C=N/NC(=O)CN(c3ccccc3)S(=O)(=O)c3ccccc3)c(Cl)nc2c1	/	-1.5	/	/	-2.3	6.5*
CCOC(=O)c1c(C)[nH]c(C(=O)COC(=O)C2(C)CC2(Cl)Cl)c1C (configuration not stated)	-8.2	-0.8	-5.8	16.6	-4.7	-1.7
CC(=O)/C(C#N)=C1\NC(=O)C(Cc2ccc(C)c(C)c2)S1 (configuration not stated)	-7.6	8.8*	2.6	10.6	-4.8	-1.1
Cc1ccc(CC2SC(=O)NC2=O)cc1Cl (configuration not stated)	/	4.8*	/	1.5	6.8	-0.5
CCOC(=O)N1CCC2(CC1)CC(=O)c1c(ccc3oc(C(=O)O)c(C)c13)O2	/	0.1	/	-5.2	6.1	-0.2
CC(CCc1ccccc1)NC(=O)CN1CCN(Cc2ccc(Cl)cc2)C1=O (configuration not stated)	-1.4	7.3*	4.9	-8.6	1.6	-0.9
CC(C)(C)C1=C(C#N)C(c2ccc3c(c2)OCO3)C(C#N)=C(N)O1 (configuration not stated)	-3.7	-1.2	4.3	16.3	1.1	-1.3
COc1ccccc1C(=O)Nc1ccc2c(c1)OCO2	-1.7	-1.4	1.4	-40.5	14.1	0.0
N#CCSc1nc2cc(C(=O)N3CCC(C(N)=O)CC3)ccc2c2nc3ccccc3n12	36.7*	6.1*	-23.2	-21.5	-8.2	0.5
Cc1cccc(Nc2nc(N)c([N+](=O)[O-])c(NCc3ccco3)n2)c1	/	-1.7	/	/	-16.0	2.1
CCNc1ccc(C(=O)OCC(=O)c2cc(C)n(Cc3ccc4c(c3)OCO4)c2C)cc1[N+](=O)[O-]	/	5.2*	/	/	16.1	-1.7
CCNc1nc(NCC)nc(SCCOc2ccc(C)cc2)n1	/	0.2	/	/	-9.1	-2.5
Cc1nn(Cc2c(F)c(F)c(F)c(F)c2F)c(C)c1NC(=O)c1ccc(COc2ccccc2Cl)o1	-6.4	1.5	10.4	/	9.6	-1.6
Cc1[nH]c2ccccc2c1/C=N/Nc1ccc([N+](=O)[O-])cc1	/	0.9	/	/	18.4	0.9
c1ccc(OCCSc2nc3ccccc3[nH]2)cc1	-1.0	5.3*	-0.1	26.7	-1.1	-2.0
Cc1ccc(/C=C2\SC(=S)N(CCCC(=O)Nc3nccs3)C2=O)cc1	/	5.3*	/	/	8.2	-1.6
Cc1ccc(NC(=O)C(=O)c2c(-c3ccccc3)cc3ccccn23)cc1S(=O)(=O)N1CCOCC1	-3.9	4.8*	5.9	13.3	1.9	-1.9
O=c1cc(-c2c(F)c(F)c(F)c(F)c2F)oc2c(F)c(F)c(F)c(F)c12	/	-5.5	/	0.6	69.2*	-0.9
CCc1nccn1C(=O)c1cnn2c(C(F)F)cc(-c3ccc(C)cc3)nc12	/	6.0*	/	/	-5.0	-0.2
O=C(CCc1ccccc1)Nc1ncn[nH]1	-3.9	-2.1	2.9	0.3	0.5	-3.1
CN(C)/C=N/C(=S)Nc1ccc(Br)cc1F	-8.7	-2.0	-11.6	0.9	-12.2	-1.3
